According to PubChem BioAssay (NCATS):
Records with an inconclusive call do not appear. Activity calls are given as the source filed them. The call rests on the fitted dose curve; in most records, active means well fitted cell-killing curve with a large enough effect; inconclusive means small, poorly fitted or top-dose-only effect, or effect the other way; inactive means flat fitted curve, though single readings scatter.

Legend:
Test in all cases: Primary qHTS to identify gynecologic anti-cancer compounds using libraries of approved drugs and bioactive compounds (AID 1345084); further: nearly all actives have a fitted effect of over 55% in size
C33A = conditions: Gynecologic cancer cell panel viability, ATPlite luminescence, 48 h; series mostly up to 57.5 µM
Method in brief: (§1)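 In this quantitative HTS, cell killing is estimated from loss of ATP-dependent luciferase light. Cells see five compound concentrations over a 48 h exposure.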

CAOV3 = conditions: Gynecologic cancer cell panel viability, ATPlite luminescence, 48 h; series mostly up to 57.5 µM
Method in brief: as §1

CASKI = conditions: Gynecologic cancer cell panel viability, ATPlite luminescence, 48 h; series mostly up to 57.5 µM
Method in brief: as §1

Es-2 = conditions: Gynecologic cancer cell panel viability, ATPlite luminescence, 48 h; series mostly up to 57.5 µM
Method in brief: as §1

HeLa = conditions: Gynecologic cancer cell panel viability, ATPlite luminescence, 48 h; series mostly up to 57.5 µM
Method in brief: as §1

Hek293T = conditions: Gynecologic cancer cell panel viability, ATPlite luminescence, 48 h, control line for the selectivity index; series mostly up to 57.5 µM
Method in brief: as §1

JEG-3 = conditions: Gynecologic cancer cell panel viability, ATPlite luminescence, 48 h; series mostly up to 57.5 µM
Method in brief: as §1

OV90 = conditions: Gynecologic cancer cell panel viability, ATPlite luminescence, 48 h; series mostly up to 57.5 µM
Method in brief: as §1

PA-1 = conditions: Gynecologic cancer cell panel viability, ATPlite luminescence, 48 h; series mostly up to 57.5 µM
Method in brief: as §1

SKOV3 = conditions: Gynecologic cancer cell panel viability, ATPlite luminescence, 48 h; series mostly up to 57.5 µM
Method in brief: as §1

Tov-21-G = conditions: Gynecologic cancer cell panel viability, ATPlite luminescence, 48 h; series mostly up to 57.5 µM
Method in brief: as §1

Tov112D = conditions: Gynecologic cancer cell panel viability, ATPlite luminescence, 48 h; series mostly up to 57.5 µM
Method in brief: as §1
On the % scale 0 is the no-effect control and ±100 the full control effect.

CC(CC(C#N)(c1ccccc1)C(C)C)N(C)C (stereo not given)
inactive: Potency (C33A) | Potency (CAOV3) | Potency (CASKI) | Potency (Es-2) | Potency (HeLa) | Potency (Hek293T) | Potency (JEG-3) | Potency (OV90) | Potency (PA-1) | Potency (SKOV3) | Potency (Tov-21-G) | Potency (Tov112D)

COc1ccccc1N1CCN(CCN2C(=O)CC3(CCCC3)CC2=O)CC1
inactive: Potency (C33A) | Potency (CAOV3) | Potency (CASKI) | Potency (Es-2) | Potency (HeLa) | Potency (Hek293T) | Potency (JEG-3) | Potency (OV90) | Potency (PA-1) | Potency (SKOV3) | Potency (Tov-21-G) | Potency (Tov112D)

COC(=O)/C=C\C(=O)OC
inactive: Potency (C33A) | Potency (CAOV3) | Potency (CASKI) | Potency (Es-2) | Potency (HeLa) | Potency (Hek293T) | Potency (JEG-3) | Potency (OV90) | Potency (PA-1) | Potency (SKOV3) | Potency (Tov-21-G) | Potency (Tov112D)

CC(C)OP(=O)(CP(=O)(OC(C)C)OC(C)C)OC(C)C
inactive: Potency (C33A) | Potency (CAOV3) | Potency (CASKI) | Potency (Es-2) | Potency (HeLa) | Potency (Hek293T) | Potency (JEG-3) | Potency (OV90) | Potency (PA-1) | Potency (SKOV3) | Potency (Tov-21-G) | Potency (Tov112D)

CCOC(=O)CN1CCCC1=O
inactive: Potency (C33A) | Potency (CAOV3) | Potency (CASKI) | Potency (Es-2) | Potency (HeLa) | Potency (Hek293T) | Potency (JEG-3) | Potency (OV90) | Potency (PA-1) | Potency (SKOV3) | Potency (Tov-21-G) | Potency (Tov112D)

Nc1cc(C(F)(F)F)ccc1S
inactive: Potency (C33A) | Potency (CAOV3) | Potency (CASKI) | Potency (Es-2) | Potency (HeLa) | Potency (Hek293T) | Potency (JEG-3) | Potency (OV90) | Potency (PA-1) | Potency (SKOV3) | Potency (Tov-21-G) | Potency (Tov112D)

CNC(=O)c1c(I)c(NC(C)=O)c(I)c(C(=O)O)c1I
inactive: Potency (C33A) | Potency (CAOV3) | Potency (CASKI) | Potency (Es-2) | Potency (HeLa) | Potency (Hek293T) | Potency (JEG-3) | Potency (OV90) | Potency (PA-1) | Potency (SKOV3) | Potency (Tov-21-G) | Potency (Tov112D)

COCCc1ccccn1
inactive: Potency (C33A) | Potency (CAOV3) | Potency (CASKI) | Potency (Es-2) | Potency (HeLa) | Potency (Hek293T) | Potency (JEG-3) | Potency (OV90) | Potency (PA-1) | Potency (SKOV3) | Potency (Tov-21-G) | Potency (Tov112D)

C#Cc1ccc(-c2ccccc2F)cc1
inactive: Potency (C33A) | Potency (CAOV3) | Potency (CASKI) | Potency (Es-2) | Potency (HeLa) | Potency (Hek293T) | Potency (JEG-3) | Potency (OV90) | Potency (PA-1) | Potency (SKOV3) | Potency (Tov-21-G) | Potency (Tov112D)

Cc1cc(O)c(C)c(C)c1O
inactive: Potency (C33A) | Potency (CAOV3) | Potency (CASKI) | Potency (Es-2) | Potency (HeLa) | Potency (Hek293T) | Potency (JEG-3) | Potency (OV90) | Potency (PA-1) | Potency (SKOV3) | Potency (Tov-21-G) | Potency (Tov112D)

NS(=O)(=O)c1ccc(N2CCCCS2(=O)=O)cc1
inactive: Potency (C33A) | Potency (CAOV3) | Potency (CASKI) | Potency (Es-2) | Potency (HeLa) | Potency (Hek293T) | Potency (JEG-3) | Potency (OV90) | Potency (PA-1) | Potency (SKOV3) | Potency (Tov-21-G) | Potency (Tov112D)

CN1Cc2cc(C(=O)N3CCC(C4CCNCC4)CC3)ccc2N[C@@H](CC(=O)O)C1=O
inactive: Potency (C33A) | Potency (CAOV3) | Potency (CASKI) | Potency (Es-2) | Potency (HeLa) | Potency (Hek293T) | Potency (JEG-3) | Potency (OV90) | Potency (PA-1) | Potency (SKOV3) | Potency (Tov-21-G) | Potency (Tov112D)

CN1CCN(N)CC1
inactive: Potency (C33A) | Potency (CAOV3) | Potency (CASKI) | Potency (Es-2) | Potency (HeLa) | Potency (Hek293T) | Potency (JEG-3) | Potency (OV90) | Potency (PA-1) | Potency (SKOV3) | Potency (Tov-21-G) | Potency (Tov112D)

COC(=O)c1cc(Cl)ccc1OC
inactive: Potency (C33A) | Potency (CAOV3) | Potency (CASKI) | Potency (Es-2) | Potency (HeLa) | Potency (Hek293T) | Potency (JEG-3) | Potency (OV90) | Potency (PA-1) | Potency (SKOV3) | Potency (Tov-21-G) | Potency (Tov112D)

O=C(CCOCCOCCOCCOCCC(=O)Nc1c(I)cc(I)c(C(=O)O)c1I)Nc1c(I)cc(I)c(C(=O)O)c1I
inactive: Potency (C33A) | Potency (CAOV3) | Potency (CASKI) | Potency (Es-2) | Potency (HeLa) | Potency (Hek293T) | Potency (JEG-3) | Potency (OV90) | Potency (PA-1) | Potency (SKOV3) | Potency (Tov-21-G) | Potency (Tov112D)

O=C(O)C1CCC1
inactive: Potency (C33A) | Potency (CAOV3) | Potency (CASKI) | Potency (Es-2) | Potency (HeLa) | Potency (Hek293T) | Potency (JEG-3) | Potency (OV90) | Potency (PA-1) | Potency (SKOV3) | Potency (Tov-21-G) | Potency (Tov112D)

CC(=O)OC[C@H]1O[C@@H](OC(C)=O)[C@H](OC(C)=O)[C@@H]1OC(C)=O
inactive: Potency (C33A) | Potency (CAOV3) | Potency (CASKI) | Potency (Es-2) | Potency (HeLa) | Potency (Hek293T) | Potency (JEG-3) | Potency (OV90) | Potency (PA-1) | Potency (SKOV3) | Potency (Tov-21-G) | Potency (Tov112D)

CC(C)NC(=O)c1ccc(C=O)cc1
inactive: Potency (C33A) | Potency (CAOV3) | Potency (CASKI) | Potency (Es-2) | Potency (HeLa) | Potency (Hek293T) | Potency (JEG-3) | Potency (OV90) | Potency (PA-1) | Potency (SKOV3) | Potency (Tov-21-G) | Potency (Tov112D)

C[C@@H]1CCC[C@H](C)N1CCCC(O)(c1ccccc1)c1ccccn1 (stereo not given in full)
inactive: Potency (C33A) | Potency (CAOV3) | Potency (CASKI) | Potency (Es-2) | Potency (HeLa) | Potency (Hek293T) | Potency (JEG-3) | Potency (OV90) | Potency (PA-1) | Potency (SKOV3) | Potency (Tov-21-G) | Potency (Tov112D)

NCC[C@H](O)C(=O)N[C@@H]1C[C@H](N)[C@@H](O[C@H]2O[C@H](CN)[C@@H](O)[C@H](O)[C@@H]2O)[C@H](O)[C@@H]1O[C@H]1O[C@H](CO)[C@@H](O)[C@H](N)[C@@H]1O
inactive: activity change, negative = cytotoxicity (C33A) 13.2% [at 0.462 µM] | activity change, negative = cytotoxicity (CAOV3) 10.2% [at 0.462 µM] | activity change, negative = cytotoxicity (CASKI) 11.8% [at 0.462 µM] | activity change, negative = cytotoxicity (Es-2) -2.07% [at 0.462 µM] | activity change, negative = cytotoxicity (HeLa) 16.7% [at 0.462 µM] | activity change, negative = cytotoxicity (Hek293T) 1.79% [at 0.462 µM] | activity change, negative = cytotoxicity (JEG-3) 1.19% [at 0.462 µM] | activity change, negative = cytotoxicity (OV90) -0.567% [at 0.462 µM] | activity change, negative = cytotoxicity (PA-1) 20.2% [at 0.462 µM] | activity change, negative = cytotoxicity (SKOV3) 13.9% [at 0.462 µM] | activity change, negative = cytotoxicity (Tov-21-G) 7.33% [at 0.462 µM] | activity change, negative = cytotoxicity (Tov112D) 1.97% [at 0.462 µM]
